Measurements as given in the supplement of paper PMC10849652.
The full data set covers some 7,900 targets. This sample favours those with a hit. About 0.6% of all pairs of compound and target were hits. Unmarked numbers belong to inactive results.

Columns and labels:
Assay in all cases: log2 fold change, soluble protein after heating vs DMSO (PISA); higher = thermal stabilisation; K562 cells, 10 uM, 30 min; active = over 0.2 and 3.5 SD of the protein, either way, in both replicates (recomputed)
[1] = compound: CC[C@@H]1C(=O)N(C)c2cnc(Nc3ccc(C(=O)NC4CCN(C)CC4)cc3OC)nc2N1C1CCCC1
Outline: (§1)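 Thermal stability values are relative to control samples and come from duplicates. They are expressed as log2 fold changes. For measurement, K562 cells (2×10^6 cells/mL) received 10 μM compound for 30 min, and aliquots were heated for 3 min over 48°C-58°C, pooled, and extracted at 4°C in PBS with 0.5% NP-40. Soluble protein, the supernatant after 21,000xg for 90 min, was quantified by TMTpro 16plex LC-MS/MS with equalised channel sums.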

volasertib = compound: CC[C@@H]1C(=O)N(C)c2cnc(Nc3ccc(C(=O)N[C@H]4CC[C@H](N5CCN(CC6CC6)CC5)CC4)cc3OC)nc2N1C(C)C [volasertib]
Outline: as §1

[2] = compound: CC[C@H](C)N1C=C(C2=C(C=C(C=C21)C3=CN=C(C=C3)N4CCNCC4)C(=O)NCC5=C(C=C(NC5=O)C)C)C
Outline: as §1

epoxomicin = compound: CC[C@H](C)[C@@H](C(=O)N[C@@H]([C@@H](C)O)C(=O)N[C@@H](CC(C)C)C(=O)[C@]1(CO1)C)NC(=O)[C@H]([C@@H](C)CC)N(C)C(=O)C [epoxomicin]
Outline: as §1

[3] = compound: CCn1c(C(=O)N(C2CC2)C2CC2)cc2c3c(ncn3C)c(Nc3cc(C)n(C)n3)nc21
Outline: as §1

[4] = compound: CCn1cc(-c2ccnc3[nH]c(-c4cccc(CN(C)C)c4)cc23)c(-c2ccc(NC(=O)N(C)C)cc2)n1
Outline: as §1

[5] = compound: CN(C)CC(=O)Nc1ccc2[nH]c(=O)c3ccccc3c2c1
Outline: as §1

rosiglitazone = compound: CN(CCOC1=CC=C(C=C1)C[C@H]2C(=O)NC(=O)S2)C3=CC=CC=N3 (racemic) [rosiglitazone]
Outline: as §1

[6] = compound: CN1C2=C(C3=C1C(=O)N(N=C3)CC4=CC(=CC=C4)N)SC(=C2)S(=O)C
Outline: as §1

[7] = compound: CN1CCC(CNc2ccc3ncc(-c4cccc(OC(F)(F)F)c4)n3n2)CC1
Outline: as §1

saracatinib = compound: CN1CCN(CCOc2cc(OC3CCOCC3)c3c(Nc4c(Cl)ccc5c4OCO5)ncnc3c2)CC1 [saracatinib]
Outline: as §1

sotrastaurin = compound: CN1CCN(c2nc(C3=C(c4c[nH]c5ccccc45)C(=O)NC3=O)c3ccccc3n2)CC1 [sotrastaurin]
Outline: as §1

alvocidib = compound: CN1CC[C@H](c2c(O)cc(O)c3c(=O)cc(-c4ccccc4Cl)oc23)[C@H](O)C1 [alvocidib]
Outline: as §1

Tubastatin A = compound: CN1CCc2c(c3ccccc3n2Cc2ccc(C(=O)NO)cc2)C1 [Tubastatin A]
Outline: as §1

[8] = compound: CNC(=O)C1=CC=CC=C1NC2=NC(=NC=C2Cl)NC3=C(C=C(C=C3)N4CCOCC4)OC
Outline: as §1

defactinib = compound: CNC(=O)c1ccc(Nc2ncc(C(F)(F)F)c(NCc3nccnc3N(C)S(C)(=O)=O)n2)cc1 [defactinib]
Outline: as §1

rucaparib = compound: CNCc1ccc(-c2[nH]c3cc(F)cc4c3c2CCNC4=O)cc1 [rucaparib]
Outline: as §1

[9] = compound: CNc1nc(-c2ccc3c(N)n[nH]c3c2)cc(N2C[C@@H](C(=O)NC3CCCCC3)CC[C@H]2C)n1
Outline: as §1

encorafenib = compound: COC(=O)N[C@@H](C)CNc1nccc(-c2cn(C(C)C)nc2-c2cc(Cl)cc(NS(C)(=O)=O)c2F)n1 [encorafenib]
Outline: as §1

[10] = compound: COC(=O)[C@H](CCSC)NC(=O)C1=C(C=C(C=C1)NC[C@H](CS)N)C2=CC=CC=C2
Outline: as §1

UniProt Q5JVF3, sequence (Q5JVF3 whole entry, looked up): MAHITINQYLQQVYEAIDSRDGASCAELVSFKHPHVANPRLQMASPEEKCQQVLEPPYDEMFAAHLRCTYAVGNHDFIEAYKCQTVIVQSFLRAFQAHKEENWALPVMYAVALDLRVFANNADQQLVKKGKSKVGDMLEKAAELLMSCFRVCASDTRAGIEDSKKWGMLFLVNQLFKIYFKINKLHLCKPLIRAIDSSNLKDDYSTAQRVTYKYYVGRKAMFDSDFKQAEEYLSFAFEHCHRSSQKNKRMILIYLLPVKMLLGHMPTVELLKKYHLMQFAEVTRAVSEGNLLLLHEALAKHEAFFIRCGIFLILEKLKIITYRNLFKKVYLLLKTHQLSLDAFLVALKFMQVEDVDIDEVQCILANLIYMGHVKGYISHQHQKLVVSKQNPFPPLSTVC
UniProt P48556, sequence (P48556 whole entry, looked up): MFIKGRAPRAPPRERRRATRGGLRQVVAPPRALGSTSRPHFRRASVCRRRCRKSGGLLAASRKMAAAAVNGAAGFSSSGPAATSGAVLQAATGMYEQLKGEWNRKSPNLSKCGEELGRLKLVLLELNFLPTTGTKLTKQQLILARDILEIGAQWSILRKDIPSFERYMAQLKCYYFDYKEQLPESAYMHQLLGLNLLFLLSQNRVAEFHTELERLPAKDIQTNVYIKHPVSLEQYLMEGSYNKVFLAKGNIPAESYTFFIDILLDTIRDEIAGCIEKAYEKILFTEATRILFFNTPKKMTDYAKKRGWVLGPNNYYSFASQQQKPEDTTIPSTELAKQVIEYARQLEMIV
UniProt Q32M88, sequence (Q32M88 whole entry, looked up): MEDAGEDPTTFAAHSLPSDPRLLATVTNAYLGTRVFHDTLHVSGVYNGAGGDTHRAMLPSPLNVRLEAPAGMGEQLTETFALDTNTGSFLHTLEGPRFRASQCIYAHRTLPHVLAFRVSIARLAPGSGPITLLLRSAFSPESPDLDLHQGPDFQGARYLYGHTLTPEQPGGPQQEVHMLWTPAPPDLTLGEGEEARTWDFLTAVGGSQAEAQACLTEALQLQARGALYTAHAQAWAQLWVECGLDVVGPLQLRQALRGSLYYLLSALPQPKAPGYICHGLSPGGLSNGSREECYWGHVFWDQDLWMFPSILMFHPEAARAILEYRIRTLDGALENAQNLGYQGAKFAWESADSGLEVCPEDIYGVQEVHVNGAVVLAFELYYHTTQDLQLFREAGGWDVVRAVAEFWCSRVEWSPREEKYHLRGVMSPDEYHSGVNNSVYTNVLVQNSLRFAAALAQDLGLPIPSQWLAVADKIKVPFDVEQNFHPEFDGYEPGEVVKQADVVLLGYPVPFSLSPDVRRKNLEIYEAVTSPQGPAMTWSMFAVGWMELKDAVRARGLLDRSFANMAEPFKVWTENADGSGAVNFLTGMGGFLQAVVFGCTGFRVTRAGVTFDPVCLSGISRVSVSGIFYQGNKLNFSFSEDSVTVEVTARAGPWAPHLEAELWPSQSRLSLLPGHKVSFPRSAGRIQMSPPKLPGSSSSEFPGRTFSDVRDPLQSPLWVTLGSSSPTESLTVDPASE
UniProt P35227, sequence (P35227 whole entry, looked up): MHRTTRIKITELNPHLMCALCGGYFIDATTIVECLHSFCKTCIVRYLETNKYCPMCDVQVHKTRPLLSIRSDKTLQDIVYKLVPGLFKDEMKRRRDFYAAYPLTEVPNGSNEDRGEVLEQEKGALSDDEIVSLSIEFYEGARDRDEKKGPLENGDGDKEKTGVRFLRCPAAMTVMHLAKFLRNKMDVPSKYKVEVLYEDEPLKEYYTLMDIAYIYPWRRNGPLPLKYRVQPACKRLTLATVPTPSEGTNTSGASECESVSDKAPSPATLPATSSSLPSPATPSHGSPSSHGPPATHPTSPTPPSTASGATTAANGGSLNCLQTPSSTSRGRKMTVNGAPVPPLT
UniProt P17980, sequence (P17980 whole entry, looked up): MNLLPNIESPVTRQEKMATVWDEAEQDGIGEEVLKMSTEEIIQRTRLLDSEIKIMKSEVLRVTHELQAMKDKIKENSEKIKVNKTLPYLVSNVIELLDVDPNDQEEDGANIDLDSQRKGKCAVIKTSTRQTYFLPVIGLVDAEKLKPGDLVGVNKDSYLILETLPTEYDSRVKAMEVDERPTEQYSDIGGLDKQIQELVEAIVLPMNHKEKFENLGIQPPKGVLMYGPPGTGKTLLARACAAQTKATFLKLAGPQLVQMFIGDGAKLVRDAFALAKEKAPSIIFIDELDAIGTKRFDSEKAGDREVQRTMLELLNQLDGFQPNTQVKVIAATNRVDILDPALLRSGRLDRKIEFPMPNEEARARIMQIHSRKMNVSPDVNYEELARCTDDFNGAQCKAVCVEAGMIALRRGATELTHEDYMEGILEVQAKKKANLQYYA
UniProt Q16401, sequence (Q16401 whole entry, looked up): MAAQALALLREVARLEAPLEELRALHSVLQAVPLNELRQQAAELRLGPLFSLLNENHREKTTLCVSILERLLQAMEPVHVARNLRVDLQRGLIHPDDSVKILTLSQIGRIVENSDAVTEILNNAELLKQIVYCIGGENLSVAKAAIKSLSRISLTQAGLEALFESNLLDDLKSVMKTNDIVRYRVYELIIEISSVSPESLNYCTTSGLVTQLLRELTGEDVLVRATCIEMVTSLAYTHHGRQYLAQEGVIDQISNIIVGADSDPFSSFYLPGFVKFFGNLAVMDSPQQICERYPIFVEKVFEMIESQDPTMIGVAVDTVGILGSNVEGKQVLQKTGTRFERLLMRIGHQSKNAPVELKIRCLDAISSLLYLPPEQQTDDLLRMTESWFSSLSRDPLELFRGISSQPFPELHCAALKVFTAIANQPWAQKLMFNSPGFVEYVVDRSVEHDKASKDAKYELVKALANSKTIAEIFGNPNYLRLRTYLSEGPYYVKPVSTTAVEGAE
UniProt O96011, sequence (O96011 whole entry, looked up, change not shown): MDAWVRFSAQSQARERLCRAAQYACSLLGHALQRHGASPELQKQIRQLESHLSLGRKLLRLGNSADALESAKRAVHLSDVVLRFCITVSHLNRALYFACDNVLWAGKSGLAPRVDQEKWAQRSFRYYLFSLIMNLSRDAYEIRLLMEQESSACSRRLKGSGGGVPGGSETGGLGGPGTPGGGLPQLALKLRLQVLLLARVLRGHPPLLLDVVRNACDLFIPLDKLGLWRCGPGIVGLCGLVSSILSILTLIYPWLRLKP
UniProt P62195, sequence (P62195 whole entry, looked up): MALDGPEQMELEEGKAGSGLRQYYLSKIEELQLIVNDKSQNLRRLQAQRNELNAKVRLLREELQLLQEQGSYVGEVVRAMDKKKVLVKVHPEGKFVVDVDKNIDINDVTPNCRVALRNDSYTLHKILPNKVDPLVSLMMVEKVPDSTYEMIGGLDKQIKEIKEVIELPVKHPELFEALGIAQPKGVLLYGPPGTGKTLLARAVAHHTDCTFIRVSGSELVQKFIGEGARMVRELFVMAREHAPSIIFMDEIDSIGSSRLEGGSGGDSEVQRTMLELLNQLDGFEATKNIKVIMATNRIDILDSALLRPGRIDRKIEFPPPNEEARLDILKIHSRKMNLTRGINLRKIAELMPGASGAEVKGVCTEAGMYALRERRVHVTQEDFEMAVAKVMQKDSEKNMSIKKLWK
UniProt Q05209, sequence (Q05209 whole entry, looked up): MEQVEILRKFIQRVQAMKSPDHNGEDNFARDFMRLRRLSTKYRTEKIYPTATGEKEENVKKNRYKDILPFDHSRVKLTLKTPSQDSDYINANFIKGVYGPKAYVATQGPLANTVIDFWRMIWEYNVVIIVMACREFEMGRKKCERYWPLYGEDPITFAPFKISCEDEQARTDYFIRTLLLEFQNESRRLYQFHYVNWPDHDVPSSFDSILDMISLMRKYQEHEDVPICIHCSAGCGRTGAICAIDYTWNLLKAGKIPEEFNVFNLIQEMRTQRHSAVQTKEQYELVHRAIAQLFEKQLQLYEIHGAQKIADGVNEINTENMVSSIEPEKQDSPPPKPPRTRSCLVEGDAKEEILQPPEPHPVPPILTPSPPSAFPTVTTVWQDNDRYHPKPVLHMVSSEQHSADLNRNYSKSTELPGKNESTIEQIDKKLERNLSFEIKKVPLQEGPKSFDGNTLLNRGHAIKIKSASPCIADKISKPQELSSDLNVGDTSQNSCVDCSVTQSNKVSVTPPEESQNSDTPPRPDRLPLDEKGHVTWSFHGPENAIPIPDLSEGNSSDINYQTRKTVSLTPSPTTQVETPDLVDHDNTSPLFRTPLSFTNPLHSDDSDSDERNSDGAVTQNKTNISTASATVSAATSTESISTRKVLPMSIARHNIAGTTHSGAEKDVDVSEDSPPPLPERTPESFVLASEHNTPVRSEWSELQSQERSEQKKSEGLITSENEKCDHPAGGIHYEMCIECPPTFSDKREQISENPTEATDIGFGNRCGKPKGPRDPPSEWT
UniProt Q86TP1, sequence (Q86TP1 whole entry, looked up): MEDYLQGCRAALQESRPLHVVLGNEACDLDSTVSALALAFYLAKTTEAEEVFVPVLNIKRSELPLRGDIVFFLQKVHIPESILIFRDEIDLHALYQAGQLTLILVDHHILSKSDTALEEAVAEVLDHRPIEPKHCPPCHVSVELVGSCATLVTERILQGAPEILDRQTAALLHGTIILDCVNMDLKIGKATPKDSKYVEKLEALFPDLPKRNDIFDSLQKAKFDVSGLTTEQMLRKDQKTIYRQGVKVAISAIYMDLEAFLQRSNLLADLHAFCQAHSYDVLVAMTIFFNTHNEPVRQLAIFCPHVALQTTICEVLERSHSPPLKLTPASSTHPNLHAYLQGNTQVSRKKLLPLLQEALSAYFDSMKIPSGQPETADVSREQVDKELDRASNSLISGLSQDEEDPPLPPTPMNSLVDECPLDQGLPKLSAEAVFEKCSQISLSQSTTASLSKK
UniProt O00625, sequence (O00625 whole entry, looked up): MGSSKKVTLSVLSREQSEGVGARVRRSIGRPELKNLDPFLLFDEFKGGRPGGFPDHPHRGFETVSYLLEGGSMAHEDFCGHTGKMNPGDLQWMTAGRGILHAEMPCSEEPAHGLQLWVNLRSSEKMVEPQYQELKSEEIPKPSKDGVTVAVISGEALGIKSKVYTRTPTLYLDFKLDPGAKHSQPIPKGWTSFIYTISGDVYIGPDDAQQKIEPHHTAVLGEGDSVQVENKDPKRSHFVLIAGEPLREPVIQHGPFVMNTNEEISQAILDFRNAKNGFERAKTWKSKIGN

Target | log2 fold change [1] | log2 fold change (volasertib) | log2 fold change [2] | log2 fold change (epoxomicin) | log2 fold change [3] | log2 fold change [4] | log2 fold change [5] | log2 fold change (rosiglitazone) | log2 fold change [6] | log2 fold change [7] | log2 fold change (saracatinib) | log2 fold change (sotrastaurin) | log2 fold change (alvocidib) | log2 fold change (Tubastatin A) | log2 fold change [8] | log2 fold change (defactinib) | log2 fold change (rucaparib) | log2 fold change [9] | log2 fold change (encorafenib) | log2 fold change [10]
PRUNE1 (UniProt Q86TP1) | -0.083 | -0.417 (active) | 0.067 | 0.012 | -0.035 | -0.024 | -0.018 | 0.04 | -0.079 | -0.089 | -0.071 | -0.045 | -0.053 | 0.017 | 0.007 | -0.05 | 0.027 | 0.033 | 0.006 | 0.005
PSMD5 (UniProt Q16401) | -0.112 | -0.225 (active) | 0.013 | 0.027 | 0 | -0.026 | -0.011 | 0.012 | -0.043 | -0.038 | 0.019 | -0.014 | -0.047 | -0.037 | 0.016 | -0.049 | -0.045 | -0.028 | 0.008 | 0.031
PGGHG (UniProt Q32M88) | 0.012 | 0.098 | 0.051 | 0.011 | -0.094 | -0.025 | 0.069 | 0.029 | -0.025 | -0.096 | 0.061 | -0.014 | 0.009 | 0.04 | -0.029 | 0.127 | 0.02 | 0.017 | -0.086 | -0.02
PSMD8 (UniProt P48556) | 0.054 | 0.25 | -0.01 | -0.286 (active) | 0.022 | 0.039 | -0.037 | -0.048 | 0.035 | 0.016 | -0.039 | -0.032 | 0.135 | 0.003 | -0.009 | 0.1 | 0.003 | 0.028 | 0.041 | 0.043
PEX11B (UniProt O96011) | 0.071 | -0.018 | -0.038 | -0.013 | 0.006 | 0.04 | 0.064 | 0.007 | -0.085 | 0.239 | 0.052 | -0.009 | -0.001 | -0.021 | 0.001 | -0.042 | -0.006 | -0.022 | 0.024 | -0.041
PIKFYVE (UniProt Q9Y2I7) | -0.182 | -0.499 (active) | 0.103 | -0.031 | -0.049 | -0.032 | 0.032 | 0.168 | -0.05 | -0.239 | -0.001 | -0.081 | -0.175 | -0.032 | 0.009 | -0.033 | 0.068 | -0.106 | 0.099 | -0.025
PTPN12 (UniProt Q05209) | -0.119 | -0.465 (active) | 0.063 | -0.012 | -0.077 | 0.027 | 0.015 | 0.014 | 0.079 | -0.043 | 0.085 | -0.148 | 0.007 | 0.064 | 0.063 | 0.006 | 0.047 | -0.04 | 0.076 | -0.088
POLR2G (UniProt P62487) | 0.215 | 0.276 | -0.075 | 0.054 | 0.06 | -0.003 | 0.02 | -0.01 | 0.002 | 0.081 | 0.041 | -0.016 | 0.328 (active) | -0.045 | 0.003 | 0.154 | 0.039 | 0.042 | -0.016 | -0.03
PLEKHM2 (UniProt Q8IWE5) | -0.127 | -0.177 | 0.009 | 0.037 | -0.051 | -0.175 | 0.003 | 0.034 | -0.04 | -0.357 (active) | -0.002 | -0.047 | -0.119 | 0.029 | -0.215 | -0.054 | -0.087 | -0.019 | 0.058 | -0.014
PIR (UniProt O00625) | -0.041 | -0.069 | -0.028 | 0.034 | 0.097 | -0.006 | 0.031 | 0.02 | -0.06 | -0.052 | 0.025 | -0.01 | -0.068 | -0.284 (active) | -0.002 | -0.09 | 0.045 | 0 | -0.045 | 0.012
PCID2 (UniProt Q5JVF3) | -0.032 | 0.016 | 0.072 | 0.027 | -0.149 | 0.035 | -0.021 | 0.064 | 0.055 | -0.086 | -0.164 | -0.22 | 0.012 | 0.006 | -0.033 | -0.281 | 0.051 | 0.008 | -0.036 | -0.101
POLR2K (UniProt P53803) | -0.259 | -0.002 | -0.05 | -0.032 | 0.144 | -0.049 | 0.05 | -0.059 | -0.02 | 0.05 | -0.024 | 0.032 | 0.14 | -0.031 | -0.057 | 0.034 | 0.039 | -0.047 | -0.174 | -0.063
PSMC3 (UniProt P17980) | 0.032 | 0.179 | -0.021 | -0.319 (active) | -0.028 | 0.079 | -0.031 | -0.038 | 0.021 | 0.018 | -0.043 | -0.035 | 0.058 | 0.011 | 0 | 0.06 | 0.033 | 0.003 | 0.026 | 0.004
PCGF2 (UniProt P35227) | -0.131 | -0.089 | 0.012 | -0.005 | -0.054 | -0.02 | -0.03 | 0.028 | -0.071 | -0.282 (active) | -0.029 | 0.04 | -0.074 | 0.039 | -0.057 | -0.129 | 0.024 | 0.122 | 0.071 | 0.027
PSMC5 (UniProt P62195) | 0.043 | 0.178 | -0.002 | -0.308 (active) | 0.024 | 0.039 | -0.029 | -0.014 | 0.015 | 0.066 | -0.041 | -0.004 | 0.065 | -0.013 | -0.028 | 0.066 | 0.025 | 0.065 | 0.02 | 0.009
PCNT (UniProt O95613) | 0.08 | 0.131 | -0.147 | -0.177 | -0.105 | -0.002 | -0.101 | 0.05 | 0.158 | -0.567 (active) | -0.06 | 0.115 | 0.067 | -0.069 | -0.098 | 0.154 | -0.116 | 0.019 | 0.037 | 0.091
